Experiment [1] is described as follows: qHTS assay for small molecules that induce genotoxicity in human embryonic kidney cells expressing luciferase-tagged ATAD5 (AID 651632). Note: nearly all actives have a fitted effect of over 15% in size. In short, it runs like this: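 Test compounds were delivered by pin tool onto HEK293T reporter cells (2,000/well) expressing ATAD5 fused to luciferase. After 16 hr at 37C, 5% CO2, Amplite was added for 30 min at room temperature and luminescence was measured.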
(Quantitative high-throughput screening tests each substance at several concentrations.)

Experiment [2] is described as follows: qHTS assay for small molecules that induce genotoxicity in human embryonic kidney cells expressing luciferase-tagged ATAD5 - cell viability (AID 651634; calls by dose curve; note: nearly all actives have a fitted effect of over 25% in size). In short, it runs like this: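 Quantitative high-throughput format. HEK293T cells expressing ATAD5 fused to luciferase were plated at 2,000 cells/well and treated 15.5 hr with compound versus DMSO. Viability was determined by fluorescent live-cell protease substrate, 30 min at 37C.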

Experiment [3] is described as follows: qHTS assay for small molecule disruptors of the mitochondrial membrane potential - cell viability (AID 720634; calls by dose curve;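 note: human HepG2 liver cancer cells; series mostly up to about 83 µM; nearly all actives have a fitted effect of over 20% in size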). In short, it runs like this: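 Same-well counter-screen: following the MMP dye addition, CellTiter-Glo was added to 1 hr compound-treated HepG2 cells and luminescence read after 30 min at room temperature.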
The nature of experiment [4]: qHTS assay to test for compound auto fluorescence at 590 nm (red) in HepG2 cells (AID 720674). The procedure, abridged: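 Fluorescence at 590 nm emission following 540 nm excitation was recorded from HepG2 wells one hour after compound transfer, with DMSO-only wells as vehicle and Rose Bengal sodium equivalency as the scale.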
Experiment [5] can be described thus: qHTS assay to test for compound auto fluorescence at 535 nm (green) in HepG2 cells (AID 720675).
Experiment [6] is described as follows: qHTS assay to test for compound auto fluorescence at 460 nm (blue) in HEK293 cell free culture (AID 720681). The procedure, abridged: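 Compounds were added to cell-free DMEM with 10% FBS and fluorescence read directly. The blue channel used 405 nm excitation and 460 nm emission, with triamterene as the reference fluorophore.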
A short description of experiment [7]: qHTS assay to test for compound auto fluorescence at 535 nm (green) in HEK293 cell free culture (AID 720682). The procedure, abridged:
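Measurement is a direct plate read of green fluorescence (485 nm in, 535 nm out) after compound addition to serum-supplemented DMEM lacking cells, with fluorescein used to express intensities.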

A short description of experiment [8]: qHTS assay to test for compound auto fluorescence at 590 nm (red) in HEK293 cell free culture (AID 720683). The procedure, abridged: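 Cell-free wells of DMEM with 10% FBS received compound, and intrinsic fluorescence was read at excitation/emission 540/590 nm. Values expressed as equivalence to Rose Bengal sodium.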
The nature of experiment [9]: qHTS assay to test for compound auto fluorescence at 460 nm (blue) in HepG2 cell free culture (AID 720685). In short, it runs like this: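 Cell-free plates of MEM plus 10% FBS received 23 nL compound or DMSO vehicle; blue-channel (405/460 nm) intensity scored against triamterene as reference fluorophore.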
Experiment [10] in a line: qHTS assay to test for compound auto fluorescence at 535 nm (green) in HepG2 cell free culture (AID 720686).
A short description of experiment [11]: qHTS assay to test for compound auto fluorescence at 460 nm (blue) in HepG2 cells (AID 720687). The procedure, abridged: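 HepG2 cells in MEM with 10% FBS, attached overnight at 37 C, were exposed to compound or DMSO for 1 hr at 37 C, 5% CO2. Blue fluorescence was read at 405/460 nm, with triamterene as reference fluorophore.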
A short description of experiment [12]: qHTS assay to identify small molecule antagonists of the glucocorticoid receptor (GR) signaling pathway - cell viability counter screen (AID 720693). Note: nearly all actives have a fitted effect of over 55% in size. Note: potency is the fitted concentration of half-maximal effect.
Experiment [13] can be described thus: qHTS assay to identify small molecule antagonists of the thyroid receptor (TR) signaling pathway (AID 743065). Note: nearly all actives have a fitted effect of over 55% in size. Note: potency is the fitted concentration of half-maximal effect. The procedure, abridged:
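GH3.TRE-Luc rat pituitary cells (two TREs driving luciferase) were dosed with compound, then stimulated with 1 nM T3 (final) for 23.5 h at 37 C. ONE-Glo luminescence was the read-out, with CellTiter-Fluor fluorescence as the cytotoxicity counter-screen.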

The test system of experiment [14] is thyroid hormone receptor (rat, GH3 cells). As to the kind of experiment: qHTS assay to identify small molecule agonists of the thyroid receptor (TR) signaling pathway (AID 743066; calls by dose curve).
The nature of experiment [15]: qHTS assay to identify small molecule antagonists of the estrogen receptor alpha (ER-alpha) signaling pathway - cell viability counter screen (AID 743074; calls by dose curve;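 note: HEK293 cells carrying ER-alpha-UAS-bla reporter stimulated with 17beta-estradiol; nearly all actives have a fitted effect of over 45% in size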).
The nature of experiment [16]: qHTS assay to identify small molecule antagonists of the estrogen receptor alpha (ER-alpha) signaling pathway using the BG1 cell line - cell viability counter screen (AID 743081).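 Note: compound given together with 17beta-estradiol as the ER stimulus; series mostly up to about 70 µM; nearly all actives have a fitted effect of over 45% in size.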
A further experiment deals with Aromatase (Homo sapiens) (UniProt P11511). As to the kind of experiment: qHTS assay to identify aromatase inhibitors (AID 743083). Note: series mostly up to about 70 µM; nearly all actives have a fitted effect of over 55% in size.
Chain of Aromatase (Homo sapiens) (P11511 whole entry, looked up): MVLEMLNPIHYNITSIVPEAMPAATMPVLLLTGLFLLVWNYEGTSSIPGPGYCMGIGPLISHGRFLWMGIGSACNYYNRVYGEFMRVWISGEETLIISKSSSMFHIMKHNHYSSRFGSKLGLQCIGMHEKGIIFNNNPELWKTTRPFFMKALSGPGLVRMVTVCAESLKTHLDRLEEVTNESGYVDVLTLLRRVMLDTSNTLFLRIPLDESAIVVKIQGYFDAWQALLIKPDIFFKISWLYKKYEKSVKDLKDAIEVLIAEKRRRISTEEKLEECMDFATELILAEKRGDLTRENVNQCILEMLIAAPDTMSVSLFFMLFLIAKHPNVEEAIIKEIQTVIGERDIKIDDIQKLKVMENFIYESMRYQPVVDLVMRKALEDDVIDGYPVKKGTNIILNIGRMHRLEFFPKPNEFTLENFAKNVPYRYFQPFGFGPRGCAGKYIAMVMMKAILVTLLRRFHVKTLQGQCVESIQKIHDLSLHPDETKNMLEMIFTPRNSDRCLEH
Experiment [17] in a line: qHTS assay to identify aromatase inhibitors - cell viability counter screen (AID 743084).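 Note: cells stimulated with testosterone during compound exposure; nearly all actives have a fitted effect of over 55% in size.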
Experiment [18] can be described thus: qHTS assay to identify small molecule phospholipidosis (PLD) inducers (AID 1259344; active = well fitted curve in the direction sought with a large enough effect; an effect the other way counts as inactive or inconclusive). The procedure, abridged:
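Image-based: LipidTOX Red pit count/intensity per well and per cell; HepG2, 24 h compound at 37 C, PFA fixation, Hoechst counterstain.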

Experiment [19] addresses Aryl hydrocarbon receptor (Homo sapiens) (UniProt P35869). As to the kind of experiment: qHTS assay to identify small molecule that activate the aryl hydrocarbon receptor (AhR) signaling pathway (AID 743085). Note: nearly all actives have a fitted effect of over 15% in size. Note: potency is the fitted concentration of half-maximal effect. In short, it runs like this:
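24 h compound exposure, 37C, HepG2-derived HG2L7.5c1 cells with DRE-responsive luciferase. Readouts: fluorescence viability, then luminescence at room temperature after 30 min.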

Here are results for nine compounds from PubChem BioAssay (Tox21).

Values without a mark were called inactive. Inconclusive results are not listed. Activity calls are given as the source filed them. Unless noted, calls come from the whole dose curve; as a rule, active = well fitted curve in the direction sought with a large enough effect in the repeat runs; inconclusive = weak or mixed curves; inactive = no such curve, though single readings can be large; an effect the other way counts as inactive or inconclusive.

Chain of Aryl hydrocarbon receptor (Homo sapiens) (P35869 whole entry, looked up): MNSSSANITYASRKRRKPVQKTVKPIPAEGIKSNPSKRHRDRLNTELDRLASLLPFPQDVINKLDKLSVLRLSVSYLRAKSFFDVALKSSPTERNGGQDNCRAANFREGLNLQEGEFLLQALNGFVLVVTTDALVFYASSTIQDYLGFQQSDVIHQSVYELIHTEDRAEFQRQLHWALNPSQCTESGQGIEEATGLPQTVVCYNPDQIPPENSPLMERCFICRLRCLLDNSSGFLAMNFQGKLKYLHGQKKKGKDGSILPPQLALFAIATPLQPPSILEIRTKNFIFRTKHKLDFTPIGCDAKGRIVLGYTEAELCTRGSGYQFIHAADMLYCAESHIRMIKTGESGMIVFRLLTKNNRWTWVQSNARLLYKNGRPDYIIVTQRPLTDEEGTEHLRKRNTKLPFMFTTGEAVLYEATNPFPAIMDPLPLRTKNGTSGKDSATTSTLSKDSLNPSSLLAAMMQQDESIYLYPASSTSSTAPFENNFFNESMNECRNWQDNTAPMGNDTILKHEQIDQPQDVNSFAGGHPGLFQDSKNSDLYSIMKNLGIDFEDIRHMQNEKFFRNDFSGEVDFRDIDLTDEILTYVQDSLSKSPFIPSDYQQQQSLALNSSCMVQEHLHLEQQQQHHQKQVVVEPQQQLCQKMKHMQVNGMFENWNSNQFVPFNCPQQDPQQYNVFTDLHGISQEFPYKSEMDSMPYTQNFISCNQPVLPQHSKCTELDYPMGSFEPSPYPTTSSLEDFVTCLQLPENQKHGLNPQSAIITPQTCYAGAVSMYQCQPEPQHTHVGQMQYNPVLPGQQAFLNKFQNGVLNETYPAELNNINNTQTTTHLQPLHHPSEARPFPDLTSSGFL

For `CN[C@@H](C)Cc1ccccc1`, the Potency result in experiment [1], in experiment [2], in experiment [3], in experiment [5], in [6] and in experiment [7] was “inactive” in each case. The Potency result in experiment [9], in experiment [10], in experiment [11], in experiment [12], in [13] and in experiment [14] was “inactive” each time. In addition, the Potency result (in [15]; in [16]; in the experiment with Aromatase (Homo sapiens); in [17]; in experiment [18]) was “inactive” each time. Moreover, the compound was called inactive in experiment [4] and in experiment [8].

Regarding `C=C[C@H]1CN2CC[C@H]1C[C@H]2[C@H](OC(=O)OCC)c1ccnc2ccc(OC)cc12`, the Potency entry in [1], in experiment [2], in experiment [3], in [5], in [6] and in experiment [7] was “inactive” throughout. The Potency entry in [9], in experiment [10], in [11], in [12], in experiment [13] and in [14] was “inactive” throughout. In addition, the Potency entry (in experiment [16]; with Aromatase (Homo sapiens); in experiment [17]; in experiment [18]) was “inactive” each time. In addition, the result in experiment [4] and in experiment [8] was inactive.

In the case of `Cc1cc(C)cc(C(=O)OC2C[C@H]3CC[C@@H](C2)N3C)c1` (stereo partly drawn), the Potency entry in experiment [1], in experiment [2], in experiment [3], in [5], in experiment [6] and in experiment [7] was “inactive” in each case. Besides, the Potency entry in experiment [9], in experiment [10], in experiment [11], in experiment [12], in [14] and in experiment [15] was “inactive” in each case. Moreover, the Potency entry (in experiment [16]; with Aromatase (Homo sapiens); in [17]; in [18]) was “inactive” throughout. For the same compound, the result in experiment [4] and in experiment [8] was inactive. The Potency in experiment [13] is 18.8 µM (active).

In the case of `CC(C)[C@H]1C(=O)N2CCC[C@H]2[C@]2(O)O[C@](NC(=O)[C@@H]3C[C@@H]4c5cccc6[nH]cc(c56)C[C@H]4N(C)C3)(C(C)C)C(=O)N12`, the Potency entry in [1], in experiment [2], in experiment [3], in [5], in experiment [6] and in experiment [7] was “inactive” throughout. The Potency entry (in experiment [9]; in experiment [10]; in [11]; in experiment [12]; in experiment [15]; with Aromatase (Homo sapiens)) was “inactive” each time. Besides, the Potency result in experiment [17], in experiment [19] and in experiment [18] was “inactive” throughout. Besides, the result in [4] and in experiment [8] was inactive. For the same compound, the Potency in experiment [13] was 29.8 µM (active).

Take `C=CCC1([C@@H](C)CCC)C(=O)NC(=O)NC1=O`: the Potency entry in experiment [1], in [2], in experiment [3], in [5], in experiment [6] and in experiment [7] was “inactive” each time. For the same compound, the Potency result in experiment [9], in [10], in experiment [11], in experiment [12], in experiment [13] and in [14] was “inactive” in each case. For the same compound, the Potency entry (in experiment [15]; in [16]; with Aromatase (Homo sapiens); in [17]; in experiment [19]; in experiment [18]) was “inactive” each time. The result in experiment [4] and in experiment [8] was inactive.

Consider `CN[C@]1(c2ccccc2Cl)CCCCC1=O`, for which the Potency result in experiment [1], in experiment [2], in experiment [3], in [6], in experiment [7] and in experiment [9] was “inactive” each time. The Potency entry (in experiment [11]; in experiment [12]; in experiment [13]; in [14]; in experiment [16]; in the experiment with Aromatase (Homo sapiens)) was “inactive” each time. For the same compound, the Potency result in experiment [17], in [19] and in [18] was “inactive” each time. Moreover, the compound was classed as inactive in experiment [4] and in experiment [8].

As for `C[C@]12CCC(=O)C[C@@H]1CC[C@@H]1[C@@H]2CC[C@@]2(C)[C@H]1CC[C@]2(C)O`, the Potency result in [1], in experiment [2], in experiment [3], in experiment [5], in [6] and in experiment [7] was “inactive” each time. For the same compound, the Potency result in experiment [9], in [10], in experiment [11], in experiment [12], in experiment [14] and in experiment [15] was “inactive” each time. In addition, the Potency entry (in [16]; with Aromatase (Homo sapiens); in experiment [17]; in [19]; in [18]) was “inactive” throughout. The call in experiment [4] and in experiment [8] was inactive.

Consider `C=CCC1(C(C)CCC)C(=O)N=C(S)NC1=O` (stereo not drawn), for which the Potency result in [1], in [2], in experiment [3], in experiment [5], in experiment [6] and in [7] was “inactive” throughout. For the same compound, the Potency result in experiment [9], in [10], in experiment [11], in experiment [12], in experiment [13] and in experiment [14] was “inactive” in each case. In addition, the Potency entry (in experiment [15]; in experiment [16]; with Aromatase (Homo sapiens); in [17]; in [19]; in experiment [18]) was “inactive” throughout. Further, the outcome in [4] and in experiment [8] was inactive.

`c1ccc(C2(N3CCCC3)CCCCC2)cc1`: the Potency entry in experiment [1], in experiment [3], in experiment [5], in [6], in experiment [7] and in experiment [9] was “inactive” each time. The Potency entry (in experiment [10]; in experiment [11]; in experiment [15]; in experiment [16]; with Aromatase (Homo sapiens); in experiment [17]) was “inactive” each time. The Potency result in experiment [18] was “inactive”. The compound was classed as inactive in experiment [4] and in experiment [8]. Further, the Potency is 26.8 µM (active) in experiment [12], 13.3 µM (active) in [13] and 26.6 µM (active) in experiment [19].
